Measurements published in ChEMBL document CHEMBL1961873, “Compounds: GSK PKIS; Assays: Nanosyn kinase panel” (2012).

What was measured:
[1] = biological target: Serine/threonine-protein kinase PAK 6 (Homo sapiens) (UniProt Q9NQU5); settings: at 1 µM;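 further: values are mean percent inhibition of PAK6 kinase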
[2] = test system: Tyrosine-protein kinase ABL1 (Homo sapiens), P00519 [E255K]; settings: at 0.1 µM
[3] = test system: Tyrosine-protein kinase ABL1 (Homo sapiens), P00519 [E255K]; settings: at 1 µM
[4] = test system: Tyrosine-protein kinase ABL1 (Homo sapiens), P00519 [H396P]; settings: at 0.1 µM
[5] = test system: Tyrosine-protein kinase ABL1 (Homo sapiens), P00519 [H396P]; settings: at 1 µM
[6] = test system: Tyrosine-protein kinase ABL1 (Homo sapiens), P00519 [M351T]; settings: at 0.1 µM
[7] = test system: Tyrosine-protein kinase ABL1 (Homo sapiens), P00519 [M351T]; settings: at 1 µM
[8] = test system: Tyrosine-protein kinase ABL1 (Homo sapiens), P00519 [Q252H]; settings: at 0.1 µM
[9] = test system: Tyrosine-protein kinase ABL1 (Homo sapiens), P00519 [Q252H]; settings: at 1 µM
[10] = test system: Tyrosine-protein kinase ABL1 (Homo sapiens), P00519 [T315I]; settings: at 0.1 µM

Sequence of Serine/threonine-protein kinase PAK 6 (Homo sapiens) (Q9NQU5 whole entry, looked up): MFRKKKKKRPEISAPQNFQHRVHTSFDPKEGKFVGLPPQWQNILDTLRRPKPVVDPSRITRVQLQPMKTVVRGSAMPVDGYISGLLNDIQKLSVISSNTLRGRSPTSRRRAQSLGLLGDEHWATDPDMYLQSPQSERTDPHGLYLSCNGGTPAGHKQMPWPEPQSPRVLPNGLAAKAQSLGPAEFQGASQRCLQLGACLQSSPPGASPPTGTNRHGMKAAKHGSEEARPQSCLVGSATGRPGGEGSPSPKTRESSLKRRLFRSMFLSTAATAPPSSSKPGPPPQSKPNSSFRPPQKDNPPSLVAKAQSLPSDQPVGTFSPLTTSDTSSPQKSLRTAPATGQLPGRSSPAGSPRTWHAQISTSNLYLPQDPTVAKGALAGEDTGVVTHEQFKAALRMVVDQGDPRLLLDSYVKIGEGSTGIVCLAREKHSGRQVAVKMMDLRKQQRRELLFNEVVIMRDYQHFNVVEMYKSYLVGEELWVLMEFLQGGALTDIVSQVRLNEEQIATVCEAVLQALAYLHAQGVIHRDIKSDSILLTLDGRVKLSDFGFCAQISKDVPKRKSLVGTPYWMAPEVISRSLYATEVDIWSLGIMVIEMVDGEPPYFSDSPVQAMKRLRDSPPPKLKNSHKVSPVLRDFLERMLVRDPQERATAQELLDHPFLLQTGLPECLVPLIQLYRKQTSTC

Row | Structure (SMILES) | inhibition [1] [%] | inhibition [2] [%] | inhibition [3] [%] | inhibition [4] [%] | inhibition [5] [%] | inhibition [6] [%] | inhibition [7] [%] | inhibition [8] [%] | inhibition [9] [%] | inhibition [10] [%]
1 | NC(=O)c1ccc(Oc2nccc(-c3c(-c4ccc(F)cc4)ncn3C3CCNCC3)n2)cc1 | -4.13 | 2.12 | 3.91 | 5.26 | 5.53 | -1.3 | -0.09 | 2.63 | 7.69 | 3.03
2 | Fc1ccc(-c2ncn(C3CCNCC3)c2-c2ccnc(Oc3ccc4c(c3)OCO4)n2)cc1 | -5.42 | 2.98 | 4.48 | 5.49 | 7.54 | 1.29 | 3.88 | 4.09 | 6.75 | 3.51
3 | CN(C)c1ccc2c(c1)/C(=C/Nc1ccc(S(N)(=O)=O)cc1)C(=O)N2 | -1.53 | 2.53 | 12.8 | 2.8 | 14.3 | 3.86 | 15.8 | 4 | 17.8 | 3.12
4 | Nc1nccc(-c2c(-c3ccc(F)cc3)ncn2C2CCC(O)CC2)n1 (stereo not given) | -1.54 | 2.5 | 16.9 | 3.86 | 33.6 | 7.44 | 36.6 | 5.19 | 33.9 | 6.26
5 | O=C(Nc1n[nH]c2nc(-c3ccc(O)cc3)c(Br)cc12)C1CC1 | 8.5 | 21 | 66.4 | 38.5 | 81 | 37.4 | 81 | 37.5 | 82.4 | 43.5
6 | CCS(=O)(=O)c1ccc(OC)c(Nc2ncc(-c3cccc(-c4ccccc4F)c3)o2)c1 | 1.97 | 40.6 | 84.4 | 34.5 | 82 | 44.6 | 86.9 | 37.9 | 84.6 | 1.82
7 | c1ccc(Oc2ccc(Nc3ncc(-c4ccccc4)o3)cc2)cc1 | -7.12 | 1.57 | 0.84 | 2.43 | 0.51 | 1.56 | 1.33 | 1.3 | 0.81 | 1.59
8 | COc1cc2ncn(-c3cc(OCc4cccs4)c(C(N)=O)s3)c2cc1OC | 11 | 2.64 | 29.8 | 10.9 | 51.6 | 7.47 | 50.4 | 8.78 | 46.3 | 12.2
9 | CCc1nccc2c1nc(-c1nonc1N)n2CC | -8.78 | -0.36 | 0.91 | 1.08 | 1.44 | -0.68 | 3.2 | 0.51 | 3.64 | -0.7
10 | NC(=O)c1cc(-c2ccc(F)cc2)cc(-c2ccncc2)c1N | -7.94 | 3.29 | 4.43 | 3.43 | 5.86 | 2.81 | 2.85 | 4.84 | 5.67 | 3.32
11 | C[C@@H](Oc1cc(-n2cnc3ccc(OC4CCN(C)CC4)cc32)sc1C(N)=O)c1ccccc1Cl | -9.57 | 1.25 | 8.32 | 4.49 | 10.5 | 0.86 | 5.39 | 3.24 | 11 | 2.01
12 | Clc1ccc(CNc2nccc(-c3cnn4ncccc34)n2)cc1 | -0.19 | 4.07 | 3.72 | 4.81 | 5.52 | 4.62 | 3.11 | 2.33 | 6.07 | 0.52
13 | CCc1cccc(CC)c1/C=C/c1cncc(C(=O)NC)c1 | 11.5 | 3.61 | 17.5 | 7.45 | 37.4 | 7.15 | 32.1 | 3.16 | 12.1 | 2.72
14 | COc1ccc2cc(-c3c(-c4ccncc4)nc(-c4ccc(S(C)(=O)=O)cc4C)n3C)ccc2c1 | -3.99 | 2.69 | 10.9 | 5.32 | 17.9 | 2.32 | 18 | 6.25 | 22.4 | 8.12
15 | CN(c1ccc(NC(=O)Nc2c(Cl)cccc2Cl)cc1)c1ccnc(Nc2cccc(CS(C)(=O)=O)c2)n1 | 0.99 | 8.03 | 35.9 | 30 | 69.3 | 46.9 | 81.9 | 39.3 | 72.3 | 41.6
16 | Cc1ccc(C(=O)NC2CCC2)cc1-c1ccc(C(=O)NCC2CC2)cc1 | -6.65 | 1.89 | 1.67 | 1.26 | 0.31 | -0.23 | -0.39 | 0.6 | 1.97 | 0.82
17 | CNC(=O)c1cncc(/C=C/c2c(C)cccc2C)c1 | 2.54 | 8.21 | 50.1 | 17.2 | 61.5 | 16.9 | 63.8 | 14.5 | 60.2 | 1.83

Row | Structure (SMILES) | inhibition [1] [%] | inhibition [2] [%] | inhibition [3] [%] | inhibition [4] [%] | inhibition [5] [%] | inhibition [6] [%] | inhibition [7] [%] | inhibition [8] [%] | inhibition [9] [%] | inhibition [10] [%]
18 | Fc1ccc(-c2c(-c3ccncc3)nc3n2CCS3)cc1 | -5.03 | 1.44 | 4.74 | 2.06 | 3.54 | -0.24 | 5.03 | 1.69 | 4.11 | 0.05
19 | Fc1ccc(-c2nc3n(c2-c2ccncc2)CCS3)cc1 | -7.43 | 1.52 | 4.79 | 2.85 | 3.2 | 1.2 | 4.76 | 2.91 | 5.38 | 1.83
20 | COc1ccc(-c2ccc3c(NC(=O)C4CC4)n[nH]c3n2)cc1 | -4.51 | 0.71 | 9.06 | 3.91 | 28 | 1.26 | 27.1 | 0.06 | 13.6 | 2.42
21 | Fc1ccc(-c2ncn(C3CCNCC3)c2-c2ccnc(Oc3ccc(F)c(F)c3)n2)cc1 | -4.15 | 1.96 | 1.25 | 4 | 3.19 | -0.04 | -0.02 | 2.26 | 2.39 | 0.22
22 | NC(=O)Cc1ccccc1Oc1nccc(-c2c(-c3ccc(F)cc3)ncn2C2CCNCC2)n1 | -1.76 | 0.8 | 2.45 | 0.08 | -2.39 | -1.54 | -1.6 | 2.24 | 1.77 | 1.47
23 | COc1cccc(-n2cnc3c(N/N=C/c4ccncc4)ncnc32)c1 | 3.44 | 30.8 | 80.2 | 47.1 | 87.1 | 44.7 | 88.1 | 40.1 | 84.2 | 1.94
24 | N#Cc1ccc(Oc2nccc(-c3c(-c4ccc(F)cc4)ncn3C3CCNCC3)n2)cc1 | -7.23 | 2.37 | 3.79 | 3.91 | 5.59 | 2.13 | 4.25 | 4 | 6.46 | 3.62
25 | O=C(Nc1n[nH]c2nc(-c3ccco3)ccc12)C1CC1 | 3.45 | 2.26 | 5.68 | 3.89 | 10.4 | 4.48 | 15 | 4.58 | 9.24 | 2.66
26 | COc1ccc2cc(-c3c(-c4ccncc4)nc(-c4ccc([S+](C)[O-])cc4C)n3C)ccc2c1 (stereo not given) | 1.24 | -1.36 | 5.96 | 2.45 | 17.6 | 2.12 | 19.8 | 2.32 | 18 | 9.26
27 | c1ccc(-c2n[nH]cc2-c2ccnc(-c3ccc(OCCN4CCOCC4)cc3)c2)nc1 | 3.66 | 9.49 | 47.8 | 19.5 | 70.9 | 22.1 | 69.1 | 11.9 | 51.8 | 1.78
28 | FC(F)(F)c1cccc(Nc2nccc(-c3cnn4nc(-c5ccccc5)ccc34)n2)c1 | -5.84 | 0.92 | 2.38 | -0.38 | 4.75 | -1.63 | 2.9 | 1.86 | 5.75 | -0.65
29 | O=C(NCC1CC1)c1ccc(-c2cccc(C(=O)NC3CC3)c2)cc1 | 8.38 | 2.4 | 3.09 | 3.44 | 3.43 | 2.14 | 4.08 | 2.78 | 4.27 | 2.52
30 | COc1ccc(C2=C(N3CCc4ccccc43)C(=O)NC2=O)cc1 | -1.91 | 3.46 | 3.94 | 3.85 | 5.26 | -0.47 | 7.03 | 4.56 | 6.15 | 3.54
31 | O=C1NC(=O)C(c2cccc(Cl)c2)=C1Nc1ccc(Cl)c(C(=O)O)c1 | -4.4 | 1.78 | 3.24 | 2.08 | 6.18 | 2.29 | 5.05 | 2.43 | 4.98 | 1.3
32 | C/C(Nc1ccc(S(N)(=O)=O)cc1)=C1/C(=O)Nc2ccccc21 | 0.59 | -1.03 | 3.45 | 0.93 | 7.24 | 3.92 | 14.7 | 2.51 | 13.6 | 1.39
33 | Cc1ccc(NC(=O)c2ccoc2)cc1-c1ccc(C(=O)NCC2CC2)cc1 | -2.77 | 1.13 | -0.37 | 3.08 | 2.07 | 0.71 | 1.82 | 2.29 | 0.64 | 2.05
34 | COc1cccc(/C=N/Nc2ncnc3c2cnn3-c2cccc(OC)c2)c1 | -7.63 | 7.5 | 34.4 | 9.64 | 41.8 | 7.51 | 42 | 12.9 | 54.9 | 3.28
